The values below come from PubChem BioAssay AID504900 (The Scripps Research Institute Molecular Screening Center, 2011).

This is one part of the list. Active and inactive are the calls of the source. No stated cut-off is given here; in the data, active means inhibition above about 32%; inactive means the rest.

The target in the assay is Mu-type opioid receptor (Homo sapiens) + Delta-type opioid receptor (Homo sapiens) (UniProt P35372+P41143). In words: inverse agonists of MOR-DOR heterodimerization, confirmation, cell-based, luminescence (AID 504900).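 Further: 0% = cells with DMSO and 100% = wells lacking cells with DMSO.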 Particulars: cells expressing OPRM1/OPRD1 heterodimer, at 9.3 µM, hits give high values.
Chain of Mu-type opioid receptor (Homo sapiens) + Delta-type opioid receptor (Homo sapiens) (P35372 whole entry, looked up): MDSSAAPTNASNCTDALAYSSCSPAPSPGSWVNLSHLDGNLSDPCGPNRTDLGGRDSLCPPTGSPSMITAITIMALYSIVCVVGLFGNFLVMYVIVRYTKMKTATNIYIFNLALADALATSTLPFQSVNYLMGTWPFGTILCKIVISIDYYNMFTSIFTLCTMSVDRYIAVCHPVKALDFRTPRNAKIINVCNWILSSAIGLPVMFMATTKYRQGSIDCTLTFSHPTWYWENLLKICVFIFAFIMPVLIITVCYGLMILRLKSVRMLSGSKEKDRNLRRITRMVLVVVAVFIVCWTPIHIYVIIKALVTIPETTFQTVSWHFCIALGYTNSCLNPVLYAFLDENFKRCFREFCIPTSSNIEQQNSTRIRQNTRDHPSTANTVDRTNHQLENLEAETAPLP
Chain of Mu-type opioid receptor (Homo sapiens) + Delta-type opioid receptor (Homo sapiens) (P41143 whole entry, looked up): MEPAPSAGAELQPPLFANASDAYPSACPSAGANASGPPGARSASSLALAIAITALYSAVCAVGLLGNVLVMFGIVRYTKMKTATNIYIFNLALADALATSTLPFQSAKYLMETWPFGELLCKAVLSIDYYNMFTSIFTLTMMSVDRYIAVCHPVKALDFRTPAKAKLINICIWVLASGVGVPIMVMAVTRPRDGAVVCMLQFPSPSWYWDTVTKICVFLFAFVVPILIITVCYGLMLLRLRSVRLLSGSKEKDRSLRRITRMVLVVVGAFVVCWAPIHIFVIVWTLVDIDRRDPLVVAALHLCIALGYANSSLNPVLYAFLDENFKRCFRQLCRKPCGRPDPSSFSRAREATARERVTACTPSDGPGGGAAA
For `O=C1C(=O)N(CC2COc3ccccc3O2)c2ccccc21` (centres undefined), the inhibition (commonly the drop in the measured response relative to a control, in per cent) is 15.2% (inactive).

Consider `O=C1C(=O)N(c2ccccc2)c2ccccc21`, for which the inhibition is -11.8% (inactive). Take `Cc1cccc(N=Nc2c(O)[nH]c3ccc(F)cc23)c1`: the inhibition was 20.6% (inactive).

For `CN(O)C(=S)c1ccccc1`, the inhibition is 16.7% (inactive). To `Cc1ccc(C(=O)CNc2ccc(F)cc2)cc1` belongs -20% (inactive); to `CN(c1ccccc1)S(=O)(=O)c1ccc(NC(=O)COc2ccccc2)cc1`, -21.8% (inactive); to `COc1cc(NS(=O)(=O)c2ccc3ccccc3c2)c2ncccc2c1`, -82.7% (inactive). As to `O=[N+]([O-])/C=C/c1ccc2c(ccn2Cc2ccccc2)c1`, the inhibition was -234% (inactive).

Regarding `Oc1ccc(N=Nc2nccs2)c(O)c1`, the inhibition is 12.6% (inactive).

Consider `CCOc1ccc(NC(=O)c2cccc3c2C(=O)N(CC2CCCO2)C3)cc1` (centres undefined), for which the inhibition was -4.18% (inactive). For `CC(C)OC(=O)CN1C(=O)C(=O)c2ccccc21` the value was -355% (inactive); for `COC(=O)Cc1c(-c2[nH]c3ccccc3c2CC(=O)OC)[nH]c2ccccc12`, -123% (inactive); for `CCOC(=O)CN1C(=O)C(O)(CC(=O)c2ccccn2)c2ccccc21` (centres undefined), 24.7% (inactive). To `CCOC(=O)CN1C(=O)C(=O)c2cc(C)ccc21` belongs -25.7% (inactive); to `Cc1cccc2c1N(CC(=O)OC(C)C)C(=O)C2=O`, -138% (inactive).

Consider `C=CCn1c(N)c(C(=O)OCC(C)C)c2nc3ccccc3nc21`, for which the inhibition is 14.8% (inactive). For `CCCCC(=O)NNC(=S)NC(=O)C(c1ccccc1)c1ccccc1` the value was -427% (inactive); for `O=C(CCl)NNc1cccc(Cl)n1`, 69.8% (active). As to `Cc1cccc(C)c1NC(=O)C(Cl)C(=O)c1ccccc1` (centres undefined), the inhibition was -42.6% (inactive). As to `CN(C)/C=C1/Nc2ccccc2C1=O`, the inhibition is -27.4% (inactive).

In the case of `CSCCC(NC(=O)COc1ccccc1)C(=O)OCC(=O)c1cc2ccccc2o1` (centres undefined), the inhibition is 37.5% (active). For `Cc1ccc2c(c1)C(O)(CC(=O)c1cccnc1)C(=O)N2` (centres undefined) the value was 22.7% (inactive). For the compound `N#CC1=C(N)C(C#N)(C#N)[C@H](c2ccsc2)[C@H]2COCC=C12`, the inhibition was -0.3% (inactive).

As to `Cc1ccc(NNC(=O)c2cccs2)cc1Cl`, the inhibition is -17.7% (inactive).
